From PubChem BioAssay (Tox21)
Records with an inconclusive call do not appear. Calls of active or inactive are those of the source. Unless noted, calls come from the whole dose curve.

Assays:
[1] = qHTS assay to identify small molecule agonists of the vitamin D receptor (VDR) signaling pathway - cell viability counter screen (AID 743224; active = well fitted curve in the direction sought with a large enough effect in the repeat runs; an effect the other way counts as inactive or inconclusive; note: series mostly up to about 63 µM; % is set by controls: 0 for no effect and ±100 for the full control effect; nearly all actives have a fitted effect of over 50% in size)
Outline: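 Counter screen for cytotoxicity: VDR-bla cells at 2,000 cells/well, 16 h compound exposure, then CellTiter-Glo luminescence after the beta-lactamase measurement.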

[2] = qHTS assay to identify small molecule antagonists of the vitamin D receptor (VDR) signaling pathway - cell viability counter screen (AID 743225; active = well fitted curve in the direction sought with a large enough effect in the repeat runs; an effect the other way counts as inactive or inconclusive; note: % is set by controls: 0 for no effect and ±100 for the full control effect; nearly all actives have a fitted effect of over 50% in size)
Outline: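 Parallel cytotoxicity test: VDR-UAS-bla HEK 293T, 3 nM (final) 1-alpha,25-dihydroxyvitamin D3 with test compound, 16 h, 37C. Endpoint is CellTiter-Glo luminescence in the same wells.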

[3] = qHTS assay to identify small molecule agonists of the NFkB signaling pathway (AID 1159509; active = well fitted curve in the direction sought with a large enough effect in the signal ratio in the repeat runs, not every such curve was filed as active; the % refers to the signal ratio; note: series mostly up to about 61 µM; % is set by controls: 0 for no effect and ±100 for the full control effect)
Outline: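 Beta-lactamase reporter assay run in quantitative high-throughput format on an NF-kB-responsive ME-180 line, with 5 hr compound treatment and a FRET-based blue/green fluorescence readout.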

[4] = qHTS assay to identify small molecule agonists of the NFkB signaling pathway - cell viability counter screen (AID 1159515); note: series mostly up to about 61 µM; % is set by controls: 0 for no effect and ±100 for the full control effect; nearly all actives have a fitted effect of over 55% in size
Outline: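 Counter screen run alongside the NFkB-bla agonist assay: ME-180 reporter cells exposed to compounds for 5 hr, then lysed with CellTiter-Glo in the same wells. Luminescence, read after 30 min, reflects viable cells.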

[5] = qHTS assay to identify small molecule agonists of the endoplasmic reticulum stress response signaling pathway (AID 1159516; active = well fitted activation curve with a large enough effect in the signal ratio in the repeat runs, not every such curve was filed as active; the % refers to the signal ratio; note: % is set by controls: 0 for no effect and ±100 for the full control effect)
Outline: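 For this screen, HeLa cells stably carrying beta-lactamase under the ER stress response element received test compounds, positive controls or DMSO for 5 hr at 37 C; B/G FRET substrate was then added and dual-wavelength emission recorded.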

[6] = qHTS assay to identify small molecule agonists of the endoplasmic reticulum stress response signaling pathway - cell viability counter screen (AID 1159517); note: series mostly up to about 61 µM; % is set by controls: 0 for no effect and ±100 for the full control effect; nearly all actives have a fitted effect of over 50% in size
Outline: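 Cytotoxicity of test compounds toward ESRE-bla HeLa cells was assessed after 5 hr exposure. The luminescent CellTiter-Glo signal was measured 30 min after reagent addition.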

[7] = qHTS assay to identify small molecule antagonists of the retinoid-related orphan receptor gamma (ROR-gamma) signaling pathway - cell viability counter screen (AID 1159520; active = well fitted curve in the direction sought with a large enough effect in the repeat runs; an effect the other way counts as inactive or inconclusive; note: % is set by controls: 0 for no effect and ±100 for the full control effect; nearly all actives have a fitted effect of over 50% in size)
Outline: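 Tet-on ROR gamma CHO cells (1,000/well) were plated 4 hr, given compounds in DMSO for 2 hr at 37 C, then induced with 1 uM final doxycycline for 16 hr. Viability was read as ATP by CellTiter-Glo luminescence after 30 min.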

[8] = target: Nuclear receptor ROR-gamma (Homo sapiens) (UniProt P51449); assay: qHTS assay to identify small molecule antagonists of the retinoid-related orphan receptor gamma (ROR-gamma) signaling pathway (AID 1159521; active = well fitted curve in the direction sought with a large enough effect in the repeat runs; an effect the other way counts as inactive or inconclusive)
Outline: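 Decreased RORE-driven luciferase luminescence indicates antagonism. Tet-on RORγ CHO cells received compound, then 1 uM final doxycycline 2 h later; signal read after 16 h incubation.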

[9] = qHTS assay to identify small molecule agonists of the AP-1 signaling pathway - cell viability counter screen (AID 1159525); note: nearly all actives have a fitted effect of over 55% in size
Outline: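 Each titration point was normalised to DMSO and tetra n-octyl ammonium bromide controls. The read was Cell Titer Glo luminescence after 30 min at RT, following 5 h compound exposure of ME-180 AP-1-bla cells at 37 °C.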

[10] = qHTS assay to identify small molecule agonists of the AP-1 signaling pathway (AID 1159526); note: % is set by controls: 0 for no effect and ±100 for the full control effect

CCOCCOC(=O)/C=C/c1ccc(OC)cc1
inactive: Potency [1] | outcome [2] | outcome [3] | outcome [4] | outcome [5] | Potency [6] | outcome [7] | outcome [8] | outcome [9] | outcome [10]

O=S(=O)(O)c1ccc2cc(O)c(S(=O)(=O)O)cc2c1
inactive: outcome [2] | outcome [3] | outcome [4] | outcome [5] | Potency [6] | outcome [7] | outcome [8] | outcome [9] | outcome [10]

Cc1ccccc1C(=O)Nc1ccc(C(=O)N2CCCC(N(C)C)c3ccccc32)cc1 (configuration not stated)
inactive: Potency [1] | outcome [2] | outcome [3] | outcome [4] | outcome [5] | Potency [6] | outcome [7] | outcome [8] | outcome [9] | outcome [10]

Cc1ccc2ccc(Cl)cc2n1
inactive: outcome [2] | outcome [3] | outcome [4] | outcome [5] | Potency [6] | outcome [7] | outcome [8] | outcome [9] | outcome [10]

COc1cc2c(cc1OC)[C@@H]1CC(=O)[C@@H](CC(C)C)CN1CC2
inactive: Potency [1] | outcome [2] | outcome [3] | outcome [4] | outcome [5] | Potency [6] | outcome [7] | outcome [8] | outcome [9] | outcome [10]

FC(F)(F)c1ccccc1-n1ccnc1
inactive: Potency [1] | outcome [2] | outcome [3] | outcome [4] | outcome [5] | Potency [6] | outcome [7] | outcome [8] | outcome [9] | outcome [10]

CO[C@@H]1[C@@H](OC(N)=O)[C@@H](O)[C@H](Oc2ccc3c(O)c(NC(=O)c4ccc(O)c(CC=C(C)C)c4)c(=O)oc3c2C)OC1(C)C
inactive: Potency [1] | outcome [2] | outcome [3] | outcome [4] | outcome [5] | Potency [6] | outcome [7] | outcome [8] | outcome [9] | outcome [10]

C[Si](C)=O
inactive: activity change, negative = cytotoxicity [1] 2.87% [at 5.95 µM] | viability change, negative = cytotoxic [2] 6.84% [at 6.95 µM] | activation [3] 0.149% [at 6.95 µM] | activity, negative = cytotoxic [4] 10.4% [at 6.95 µM] | activation [5] -1.7% [at 6.95 µM] | activity change, negative = cytotoxicity [6] -12.1% [at 6.95 µM] | activity, negative = cytotoxicity [7] 0.127% [at 8.39 µM] | activity change, negative = inhibition [8] 3.36% [at 8.39 µM] | viability change, negative = cytotoxic [9] -14.5% [at 6.97 µM] | activation [10] -3.55% [at 6.97 µM]

O=C(CCNNC(=O)c1ccncc1)NCc1ccccc1
inactive: Potency [1] | outcome [2] | outcome [3] | outcome [4] | outcome [5] | Potency [6] | outcome [7] | outcome [8] | outcome [9] | outcome [10]

O=C(OCC(COC(=O)c1cccnc1)(COC(=O)c1cccnc1)COC(=O)c1cccnc1)c1cccnc1
inactive: Potency [1] | outcome [2] | outcome [3] | outcome [4] | outcome [5] | Potency [6] | outcome [7] | outcome [8] | outcome [9] | outcome [10]

On1nnc2ccccc21
inactive: outcome [2] | outcome [3] | outcome [4] | outcome [5] | Potency [6] | outcome [7] | outcome [8] | outcome [9] | outcome [10]

CC(=O)NCCCCCC(=O)O
inactive: Potency [1] | outcome [2] | outcome [3] | outcome [4] | outcome [5] | Potency [6] | outcome [7] | outcome [8] | outcome [9] | outcome [10]

N#Cc1ccc(C(=O)O)cc1
inactive: Potency [1] | outcome [2] | outcome [3] | outcome [4] | outcome [5] | Potency [6] | outcome [7] | outcome [8] | outcome [9] | outcome [10]

CCCCCCCCCC(C)=O
inactive: Potency [1] | outcome [2] | outcome [3] | outcome [4] | outcome [5] | Potency [6] | outcome [7] | outcome [8] | outcome [9] | outcome [10]

CCCC(=O)C(C)=O
inactive: Potency [1] | outcome [2] | outcome [3] | outcome [4] | outcome [5] | Potency [6] | outcome [7] | outcome [8] | outcome [9] | outcome [10]

O=C(CCN1CCN(CCO)CC1)N1c2ccccc2Sc2ccc(C(F)(F)F)cc21
inactive: Potency [1] | outcome [2] | outcome [3] | outcome [4] | outcome [5] | Potency [6] | outcome [7] | outcome [8] | outcome [9] | outcome [10]

OCCCCC(O)CO (configuration not stated)
inactive: Potency [1] | outcome [2] | outcome [3] | outcome [4] | outcome [5] | Potency [6] | outcome [7] | outcome [8] | outcome [9] | outcome [10]

O=C(OCC(O)CO)c1ccccc1Nc1ccnc2c(C(F)(F)F)cccc12 (configuration not stated)
inactive: Potency [1] | outcome [2] | outcome [3] | outcome [4] | outcome [5] | Potency [6] | outcome [7] | outcome [8] | outcome [9] | outcome [10]

CC(=O)Nc1ccc(S(=O)(=O)Cl)cc1
inactive: Potency [1] | outcome [2] | outcome [3] | outcome [4] | outcome [5] | Potency [6] | outcome [7] | outcome [8] | outcome [9] | outcome [10]

O=C1c2ccccc2C(=O)C1c1ccccc1
inactive: Potency [1] | outcome [2] | outcome [3] | outcome [4] | outcome [5] | Potency [6] | outcome [7] | outcome [8] | outcome [9] | outcome [10]

O=C1CCCC(=O)O1
inactive: Potency [1] | outcome [2] | outcome [3] | outcome [4] | outcome [5] | Potency [6] | outcome [7] | outcome [8] | outcome [9] | outcome [10]

COc1cc2c(cc1OC)C(=O)CC2
inactive: Potency [1] | outcome [2] | outcome [3] | outcome [4] | outcome [5] | Potency [6] | outcome [7] | outcome [8] | outcome [9] | outcome [10]

CC(C)CCCCOC(=O)c1ccccc1C(=O)OCCCCC(C)C
inactive: Potency [1] | outcome [2] | outcome [3] | outcome [4] | outcome [5] | Potency [6] | outcome [7] | outcome [8] | outcome [9] | outcome [10]
